# 12-LOX inh – blocks human arachidonate 12S-lipoxygenase | purified 12hLO, xylenol orange hydroperoxide absorbance | Potency, µM (titrated, usually from 108 µM), without a hit: at the highest dose activity change, negative = inhibition, hits mostly inhibitors | hit rate 1.1% among 580,000; further: potency means the concentration at half of the fitted maximal effect
# Target sequence (P18054 whole entry, looked up): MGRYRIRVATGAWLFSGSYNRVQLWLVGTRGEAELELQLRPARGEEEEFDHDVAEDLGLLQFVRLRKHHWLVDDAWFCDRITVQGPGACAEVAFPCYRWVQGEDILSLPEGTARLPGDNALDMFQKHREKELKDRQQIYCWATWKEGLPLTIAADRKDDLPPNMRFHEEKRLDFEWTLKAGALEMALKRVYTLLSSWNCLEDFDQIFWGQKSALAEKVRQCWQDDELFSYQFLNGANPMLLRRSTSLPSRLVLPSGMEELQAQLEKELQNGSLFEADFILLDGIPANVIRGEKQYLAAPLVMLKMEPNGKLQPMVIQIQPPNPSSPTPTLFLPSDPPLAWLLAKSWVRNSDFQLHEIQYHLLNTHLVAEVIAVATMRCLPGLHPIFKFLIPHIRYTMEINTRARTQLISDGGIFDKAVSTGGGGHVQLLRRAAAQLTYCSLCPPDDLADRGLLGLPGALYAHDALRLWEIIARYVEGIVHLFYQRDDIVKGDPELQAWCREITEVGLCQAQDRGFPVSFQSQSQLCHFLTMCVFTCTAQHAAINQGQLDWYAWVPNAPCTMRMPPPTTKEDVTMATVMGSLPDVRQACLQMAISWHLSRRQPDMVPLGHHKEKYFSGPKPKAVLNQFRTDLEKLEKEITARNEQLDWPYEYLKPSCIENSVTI
#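 Purified human 12hLO (150 nM final) in 25 mM Hepes, 0.01% Triton X-100, pH 7.0 was preincubated 15 min at room temperature with compound. Then 40 uM arachidonic acid was added, 30 min. Hydroperoxide was read by Fe-XO absorbance ratio 573/405 nm.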
# TDP1 cell noCPT – qHTS for Inhibitors of human tyrosyl-DNA phosphodiesterase 1 (TDP1): qHTS in cells in absence of CPT | Potency, µM (doses to about 46.2 µM), inactives show at the top dose activity change, negative = growth inhibition, usual class: inhibitors | hit rate 15% among 420,000 | DT40 Tdp1-/- hTDP1 cells, no CPT, ATP luminescence, 48 h; further: potency means the concentration at half of the fitted maximal effect; nearly all actives have a fitted effect of over 55% in size
#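 Readout: luminescence from CellTiter-Glo after 30 min in the dark at RT. Cells: DT40 Tdp1-/- with stable hTDP1, 400/well. Exposure: compounds alone, ≥48 hr, 37 °C.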
# HT1080 IDH1KD tx – kills HT-1080 cells with IDH1 knockdown. Potency, µM (doses to about 46.1 µM), without a hit: at the top dose activity, negative = toxicity, most hits filed as cytotoxic. HT-1080 IDH1 knockdown viability, ATP luminescence, 48 h. hit rate 2% among 360,000;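 further: potency means the concentration at half of the fitted maximal effect; 0% = DMSO wells and -100% = cell-free medium wells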
#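 IDH1KD HT-1080 cells, 750/well, RPMI + 5% FBS; compound pinned after 2 h settling; 48 h, 37 °C; CellTiter-Glo luminescence; % activity normalised to DMSO and no-cell wells; curves fitted, classed by r2 and efficacy.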
# DT40 TDP1 CPT – growth inhibition of DT40 Tdp1-/-;hTDP1 cells with camptothecin (screen for TDP1 inhibitors). AID 686979. hit rate 12% among 420,000. chicken DT40 Tdp1-/-;hTDP1 cells + 20 nM CPT, ATP luminescence, 48 h. Potency, µM (highest dose often 46.2 µM), for inactives: at the top dose activity change, negative = growth inhibition, usual class: inhibitors; further: potency means the concentration at half of the fitted maximal effect; nearly all actives have a fitted effect of over 55% in size
#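 Chicken DT40 Tdp1-/- cells stably complemented with human TDP1 were seeded at 400 cells/well in medium containing 20 nM camptothecin, exposed to pin-transferred compounds, and grown at 37 °C for at least 48 hr. Viability was read as ATP luminescence.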
# IL-1B inflam inh – inhibitors of inflammasome signaling (IL-1 beta secretion); hit rate 4.7% among 360,000; THP-1 LPS/ATP IL-1B secretion, AlphaLISA, 16 h; hits give low values; AID 743279; activity change, % at 57.5 µM; in the data active means activity change below about -50%; inconclusive means mostly about -30% to -49%
#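 THP-1 cells pretreated 1 hr with compounds (up to 57.5 uM final), then stimulated with LPS (250 ng/mL final) plus ATP (1.25 mM final); secreted IL-1B measured by AlphaLISA after 16 hr, decreased signal indicating inhibition.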
# HT1080-NT tox – kills 2HG-producing HT-1080-NT fibrosarcoma cells | HT-1080-NT fibrosarcoma viability, CellTiter-Glo ATP luminescence, 48 h | Potency, µM (highest dose often 46.1 µM), for the others: at the highest dose activity, negative = less viability, hits mostly cytotoxic | hit rate 1.6% among 360,000;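 further: NT is the 2HG producing partner of a matched IDH1 knockdown line; potency means the concentration at half of the fitted maximal effect; 0% = DMSO-treated cells and -100% = media-only wells without cells; nearly all actives have a fitted effect of over 55% in size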
#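 Viability by CellTiter-Glo luminescence after 48 h compound exposure at 37C of HT-1080-NT cells (750/well, RPMI, 5% FBS). % activity scaled between DMSO wells and medium-only wells, then curve-fitted and categorized by curve class.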
# An asterisk follows results filed as active; ? = inconclusive; · = no result given; ! = not confirmed by another sample; [ ] = another dose, or the depositor's remark. Only a selection was taken, and hits are over-represented in it overall. Unless noted, the call rests on the fitted dose curve; in most records, active means well fitted curve in the direction sought with a large enough effect; inconclusive means small, poorly fitted or top-dose-only effect, or another doubt; inactive means no such curve, though single readings can be large; an effect the other way counts as inactive or inconclusive. Unless noted, on the % scale 0 is the no-effect control and ±100 the full control effect.
SMILES,12-LOX inh,TDP1 cell noCPT,HT1080 IDH1KD tx,DT40 TDP1 CPT,IL-1B inflam inh,HT1080-NT tox
O=c1oc2ccccc2cc1-c1csc(Nc2nc3c(F)cccc3s2)n1,-26%,16µM*,?,15µM*,16,-10%
COC(=O)c1ccc(CNC(=O)c2ccc(Oc3ccccc3)cc2)cc1,46%,·,·,·,·,·
Cc1cccc(N2CCN(CC3CCCCC3)CC2)c1C,-12%,-27%,-12%,?,23,-6%
CNC(=O)[C@@H]1C[C@H](Oc2cccnc2)CN1S(=O)(=O)c1ccc(C#N)cc1,18%,·,·,·,·,·
CCCCN([C@H](CO)C(C)C)S(=O)(=O)c1ccccc1Br,3%,21µM*,-3%,?,0,-3%
COc1ccc(C2Cn3nnc(C(=O)N4CCC(C(=O)NCc5cccc(C)c5)CC4)c3CO2)cc1 (stereo not given),25%,·,·,·,·,·
COC(=O)c1cn(C(=O)c2ccc3c(c2)OCO3)c2ccccc12,2%,16µM*,-16%,?,-19,-24%
O=C(c1cc(-c2ccc3c(c2)OCO3)on1)N1CCCCC1,-6%,-3%,-11%,5%,-21,-8%
O=C(NC(NC(=S)Nc1ccc(Cl)c(Cl)c1)C(Cl)(Cl)Cl)c1ccco1 (stereo not given),2.8µM*,18µM*,?,21µM*,-63*,?
CCOC(=O)c1c(C)c(C(=O)N2CCN(c3ccccc3)CC2)c(C)n1C,2%,-25%,-7%,-21%,-69*,0%
O=C(NCc1ccccc1Cl)c1ccc(Cn2c(SCc3ccccc3)nc3cccnc32)cc1,-9%,?,·,?,·,·
CC(=O)c1ccc(N2CCN(CC(=O)Nc3nc(-c4ccc(F)c(F)c4)cs3)CC2)cc1,2%,·,·,·,·,·
Cc1cc(OCC(=O)NNC(=O)c2cnccn2)cc(C)c1Cl,416%,5.8µM*,?,10µM*,46,?
Cc1ccc(Nc2c(-c3ccccn3)nc3cc(C)ccn23)cc1,?,2.9µM*,5.8µM*,4.6µM*,-100*,5.8µM*
COc1ccccc1CCNC(=O)CCc1c(C)c2cc3c(C)c(C)oc3cc2oc1=O,-14%,16µM*,·,18µM*,·,·
COc1ccccc1CC(=O)N1CC[C@@H]2NC(=O)[C@H]3C[C@H](NC(=O)C4CC4)CN3C(=O)[C@H]21,9%[176 µM],·,·,·,·,·
COc1cccc(N2CCN(C(=O)c3cc4c(s3)-c3c(C)cccc3OC4)CC2)c1,8%,23µM*,·,?,·,·
Cc1ccc(C)c(N2CCN(CCCc3ccccc3)CC2)c1,?,?,0%,21µM*,25,-2%
CC(=O)Nc1cccc(NC(=O)C(=O)NCCc2sc(-c3ccccc3)nc2C)c1,?,1.2µM*,·,1.5µM*,·,·
COC(=O)C1=CN(CC(=O)NCc2ccccc2)S(=O)(=O)N=C1C,7%,·,·,·,·,·
Cc1cc2nc(CCN3CCOCC3)n(S(=O)(=O)c3ccc(C(C)(C)C)cc3)c2cc1C,-2%,?,3%,18µM*,11,-4%
Cc1cccc(N2CCN(CCCNC(=O)Cn3ncc4c([nH]c5ccccc54)c3=O)CC2C)c1 (stereo not given),?,18µM*,·,?,·,·
N#CC(C(=O)NCCc1ccccc1)c1nc2ccccc2nc1N1CCCCC1 (stereo not given),9%,-27%,-2%,21µM*,-3,-1%
COc1cccc(NC(=S)/C(=C(\[O-])c2ccc(OC(F)F)cc2)[n+]2ccccc2)c1,0%,15µM*,-2%,13µM*,26,-10%
CC(C)Cn1nc2n(c1=O)CCN(S(=O)(=O)c1ccc3c(c1)CCCC3)CC2,3%,·,·,·,·,·
SMILES,12-LOX inh,TDP1 cell noCPT,HT1080 IDH1KD tx,DT40 TDP1 CPT,IL-1B inflam inh,HT1080-NT tox
Cc1ccc(-c2[nH]nc(N)c2N=Nc2ccccc2C)cc1,13%,?,18µM*,?,?,?
Cc1ccc(C)c(CNC(=O)Nc2nc(C)ns2)c1,57%,·,·,·,·,·
CN1C(=O)C(Cl)(Cl)C(=O)c2ccccc21,·,16µM*,?,15µM*,-91*,18µM*
COc1ccccc1NC(=O)c1ccc(-c2nn(C)c(=O)c3ccccc23)cc1,0%,21µM*,1%,?,-56*,-3%
CC(C)c1ccccc1NC(=O)CSC1=Nc2ccccc2C2CC=NN12 (stereo not given),37%,·,·,·,·,·
COc1ccc(-c2cn3c(n2)sc2cc(C(=O)Nc4ccc(C)cc4C)ccc23)cc1,?,?,·,-30%,·,·
CC(C)(C)c1ccc(C(=O)N2CCC3(CC2)CC3C(=O)NCCc2ccccn2)cc1 (stereo not given),-2%,-29%,·,-8%[9.04 µM],·,·
Cc1nnnn1/C(=C\c1ccccc1)C(=O)OCC(=O)NC1CCCCC1,-2%,15µM*,18µM*,13µM*,-103*,?
CC(=O)Nc1cccc(NC(=S)Nc2ccc(F)c(Cl)c2)c1,?,?,-1%,16µM*,-7,-6%
O=C(N[C@H]1CO[C@H]2[C@@H]1OC[C@@H]2n1nnnc1-c1ccc2c(c1)OCO2)c1ccccc1,19%[176 µM],·,·,·,·,·
COc1ccccc1-c1nnc2sc(COc3ccc(Cl)cc3Cl)nn12,-18%,?,-2%,?,-76*,-7%
CCc1ccc(CNC(=O)c2nnn(-c3ccc(C)c(F)c3)c2C)cc1,-4%,·,·,·,·,·
CC(C)CC(NC(=O)CC12CC3CC(CC(C3)C1)C2)C(=O)NC1=NCCS1 (stereo not given),-7%,26µM*,-14%,?,-4,-13%
Cc1ccc(N2CCN(C(C(=O)Nc3c(C)cccc3C)c3cccc(F)c3)CC2)cc1 (stereo not given),3%,?,17%,?,0,24%
CN(c1ccccc1)c1cc(=O)c2ccnc(-c3ccnn3C)c2o1,-24%[176 µM],·,·,·,·,·
Cc1cccc(N2C(=O)CC(Sc3nccc(C)n3)C2=O)c1 (stereo not given),14%,-21%,9%,?,24,17%
COc1ccc(NC(=O)O[C@@H]2CC[C@]3(C)C(CC[C@@H](O)[C@H]3CC(=O)NCc3ccc4c(c3)OCO4)[C@]2(C)CO)cc1 (stereo not given in full),13%,·,·,·,·,·
CCCCNC(=O)C(C)N(CCN(C)C)C(=O)CCCN1C(=O)NC(c2ccc([N+](=O)[O-])cc2)C(C(=O)OCc2ccccc2)=C1C (stereo not given),·,23µM*,?,18µM*,-79*,?
CCN(CC)CCNC(=O)c1nn(-c2ccc(Cl)cc2)c2c1CCc1cc(OC)ccc1-2,?,21µM*,?,?,-103*,-6%
Cc1noc(C)c1COc1ccc(CC(=O)Nc2nccs2)cc1,-5%,·,·,·,·,·

# Assay outcomes deposited in PubChem by National Center for Advancing Translational Sciences (NCATS).
